For nine molecules, growth inhibition results are on record in PubChem BioAssay (NCI).

Test [1] can be described thus: NCI Yeast Anticancer Drug Screen. Data for the rad50 strain (AID 155).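 Note: 0% = growth of vehicle-only cultures of the same strain.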 To be noted: S. cerevisiae rad50 strain growth inhibition, stronger effect = higher value. The gist of the method: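 Vehicle-treated cultures provide the reference for the growth inhibition reported for compound-exposed, repair-deficient yeast.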
Test [2] is described as follows: NCI Yeast Anticancer Drug Screen. Data for the mec2-1 strain (AID 157). The settings on record: S. cerevisiae mec2-1 strain, stronger effect = higher value. The gist of the method: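 Growth inhibition is read against vehicle-treated controls after compound exposure of the mec2-1 yeast strain, which is defective in DNA damage repair or cell cycle control.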
A short description of test [3]: NCI Yeast Anticancer Drug Screen. Data for the sgs1 mgt1 strain (AID 161).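 Note: 0% = growth of cultures given vehicle only.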 The settings on record: S. cerevisiae sgs1 mgt1 strain, stronger effect = higher value. The method, boiled down: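 Yeast cells carrying a defined DNA-repair defect were exposed to test compounds. Growth inhibition was measured relative to vehicle-treated controls.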
A short description of test [4]: NCI Yeast Anticancer Drug Screen. Data for the cln2 rad14 strain (AID 165).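 Note: 0% = growth equal to vehicle treated cultures.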 The settings on record: S. cerevisiae cln2 rad14 strain, stronger effect = higher value. The method, boiled down: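 Growth inhibition, relative to vehicle-treated controls, is the read-out. The test organism is a yeast strain with defined genetic alterations, cln2 rad14.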
The nature of test [5]: NCI Yeast Anticancer Drug Screen. Data for the bub3 strain (AID 167). The settings on record: S. cerevisiae bub3 mutant strain, stronger effect = higher value. The gist of the method:
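Mutant yeast screening strain plus compound; vehicle-treated cultures serve as the 0% inhibition reference.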

The nature of test [6]: NCI Yeast Anticancer Drug Screen. Data for the mlh1 rad18 strain (AID 175). The settings on record: S. cerevisiae mlh1 rad18 strain growth inhibition, stronger effect = higher value. The gist of the method: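 Cells of a genetically altered yeast strain, deficient in DNA damage repair, were treated with compound. Their growth was then compared with that of vehicle-treated cultures to give inhibition.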

The mark [7] stands for this setting: at 5.0 µM (retest, dose inferred, filed as 0.5).
Where [8] appears, read: at 50.0 µM (retest, dose inferred, filed as 5.0).

About 79,000 compounds went through this panel and 15% of them were active in at least one assay; those are over-represented in the sample as a whole. Values without a mark were called inactive. Activity calls are given as the source filed them. Cut-off read from the data, not from the text of the source: active = growth inhibition above about 70%; inactive = the rest.

`COC(=S)S`: the growth inhibition was 3% in test [1] (setting [7]); 1% in test [1] (setting [8]); 41.9% in test [1] (at 50.0 µM); -2% in test [2] (setting [7]); 0% in test [2] (setting [8]); 18.7% in test [2] (at 50.0 µM). Further, the growth inhibition in test [3] (setting [7]) is 5%; in test [3] (setting [8]), 0%; in test [3] (at 50.0 µM), -11.4%; in test [4] (setting [7]) it was -4%; in test [4] (setting [8]), -2%; in test [4] (at 50.0 µM), -45.5%. Besides, the growth inhibition was -3% in test [5] (setting [7]); -5% in test [5] (setting [8]); 15.6% in test [5] (at 50.0 µM); 1% in test [6] (setting [7]); 6% in test [6] (setting [8]); -24.7% in test [6] (at 50.0 µM).
For `Cn1c(=O)ccc2cc(C(=O)c3ccccc3)ccc21`, the growth inhibition was 7% in test [1] (setting [7]); 22% in test [1] (setting [8]); 30.2% in test [1] (at 50.0 µM); -9% in test [2] (setting [7]); 7% in test [2] (setting [8]); 6.95% in test [2] (at 50.0 µM). Also, the growth inhibition in test [3] (setting [7]) is -9%; in test [3] (setting [8]) it was -5%; in test [3] (at 50.0 µM) it was 14.4%; in test [4] (setting [7]), 39%; in test [4] (setting [8]), 51%; in test [4] (at 50.0 µM) it was 35.4%. In addition, the growth inhibition was -7% in test [5] (setting [7]); 46% in test [5] (setting [8]); 16.8% in test [5] (at 50.0 µM); 9% in test [6] (setting [7]); 45% in test [6] (setting [8]); 65.7% in test [6] (at 50.0 µM).
`CNC1c2ccccc2C(=O)c2cc3c(cc21)OCCOCCOCCOCCO3` (configuration not stated): the growth inhibition in test [1] (setting [7]) was -10%; in test [1] (setting [8]) it was 7%; in test [1] (at 50.0 µM) it was 11.8%; in test [2] (setting [7]), -4%; in test [2] (setting [8]) it was -12%; in test [2] (at 50.0 µM), 8.1%. Further, the growth inhibition was -10% in test [3] (setting [7]); -12% in test [3] (setting [8]); 12.1% in test [3] (at 50.0 µM); -25% in test [4] (setting [7]); -12% in test [4] (setting [8]); 40.8% in test [4] (at 50.0 µM). Moreover, the growth inhibition is -13% in test [5] (setting [7]); -2% in test [5] (setting [8]); 20.8% in test [5] (at 50.0 µM); -6% in test [6] (setting [7]); 1% in test [6] (setting [8]); 27.2% in test [6] (at 50.0 µM).
Regarding `Cc1ccc(N=C2SC(=S)N(CCC[N+](C)(C)C)C2=Nc2ccc(C)cc2)cc1`, the growth inhibition in test [1] (setting [7]) was -5%; in test [1] (setting [8]) it was 99% (active); in test [1] (at 50.0 µM), 99.2% (active); in test [2] (setting [7]) it was -18%; in test [2] (setting [8]), 100% (active); in test [2] (at 50.0 µM) it was 99.5% (active). Besides, the growth inhibition in test [3] (setting [7]) was -10%; in test [3] (setting [8]), 99% (active); in test [3] (at 50.0 µM) it was 99.5% (active); in test [4] (setting [7]) it was 12%; in test [4] (setting [8]), 99% (active); in test [4] (at 50.0 µM), 99.5% (active). In addition, the growth inhibition in test [5] (setting [7]) is -4%; in test [5] (setting [8]), 99% (active); in test [5] (at 50.0 µM), 99.4% (active); in test [6] (setting [7]), 3%; in test [6] (setting [8]) it was 100% (active); in test [6] (at 50.0 µM) it was 99.4% (active).
`CN(C)c1ccc2c(NCCCCCCNc3ccnc4cc(N(C)C)ccc34)ccnc2c1`: the growth inhibition was 10% in test [1] (setting [7]); 95% (active) in test [1] (setting [8]); 84.5% (active) in test [1] (at 50.0 µM); 7% in test [2] (setting [7]); 97% (active) in test [2] (setting [8]); 91.2% (active) in test [2] (at 50.0 µM). The growth inhibition was 16% in test [3] (setting [7]); 98% (active) in test [3] (setting [8]); 53.4% in test [3] (at 50.0 µM); 1% in test [4] (setting [7]); 92% (active) in test [4] (setting [8]); 29.4% in test [4] (at 50.0 µM). The growth inhibition in test [5] (setting [7]) was -2%; in test [5] (setting [8]) it was 97% (active); in test [5] (at 50.0 µM), 30.5%; in test [6] (setting [7]), 14%; in test [6] (setting [8]) it was 95% (active); in test [6] (at 50.0 µM), -5.8%.
For the molecule `O=C(c1ccccc1)c1[nH]c2ccccc2c(=O)c1-c1ccc([N+](=O)[O-])cc1`, the growth inhibition in test [1] (setting [7]) was -6%; in test [1] (setting [8]), 96% (active); in test [1] (at 50.0 µM), 97.6% (active); in test [2] (setting [7]) it was -9%; in test [2] (setting [8]), 98% (active); in test [2] (at 50.0 µM), 97.5% (active). In addition, the growth inhibition is -16% in test [3] (setting [7]); 98% (active) in test [3] (setting [8]); 98.3% (active) in test [3] (at 50.0 µM); -13% in test [4] (setting [7]); 97% (active) in test [4] (setting [8]); 97.6% (active) in test [4] (at 50.0 µM). The growth inhibition in test [5] (setting [7]) was -8%; in test [5] (setting [8]), 96% (active); in test [5] (at 50.0 µM) it was 97.5% (active); in test [6] (setting [7]), 3%; in test [6] (setting [8]), 94% (active); in test [6] (at 50.0 µM) it was 98.3% (active).
Regarding `CC1(C)CCC2(C(=O)O)CCC3(C)C(=CCC4C5(C)CC(O)C(O)C(C)(C(=O)O)C5CCC43C)C2C1` (configuration not stated), the growth inhibition is 99% (active) in test [1] (setting [7]); 99% (active) in test [1] (setting [8]); 91.9% (active) in test [1] (at 50.0 µM); 99% (active) in test [2] (setting [7]); 99% (active) in test [2] (setting [8]); 94.6% (active) in test [2] (at 50.0 µM). The growth inhibition is 99% (active) in test [3] (setting [7]); 99% (active) in test [3] (setting [8]); 93.2% (active) in test [3] (at 50.0 µM); 99% (active) in test [4] (setting [7]); 99% (active) in test [4] (setting [8]); 92.5% (active) in test [4] (at 50.0 µM). Further, the growth inhibition in test [5] (setting [7]) is 99% (active); in test [5] (setting [8]) it was 99% (active); in test [5] (at 50.0 µM), 92.4% (active); in test [6] (setting [7]), 99% (active); in test [6] (setting [8]) it was 99% (active); in test [6] (at 50.0 µM) it was 91.9% (active).
`Cc1ccc(S(=O)(=O)OCC(/C=N/NC(N)=O)OCOC(C)/C=N/NC(N)=O)cc1` (configuration not stated): the growth inhibition in test [1] (setting [7]) was -2%; in test [1] (setting [8]), -7%; in test [1] (at 50.0 µM) it was 14.8%; in test [2] (setting [7]), 0%; in test [2] (setting [8]) it was -5%; in test [2] (at 50.0 µM), 99.2% (active). In addition, the growth inhibition is -4% in test [3] (setting [7]); -8% in test [3] (setting [8]); 1.95% in test [3] (at 50.0 µM); 1% in test [4] (setting [7]); -8% in test [4] (setting [8]); 46.8% in test [4] (at 50.0 µM). Besides, the growth inhibition in test [5] (setting [7]) was 1%; in test [5] (setting [8]), -2%; in test [5] (at 50.0 µM), -1.4%; in test [6] (setting [7]), 1%; in test [6] (setting [8]), -3%; in test [6] (at 50.0 µM), 19.1%.
In the case of `CC(=O)Oc1c(C)cc([N+](=O)[O-])cc1[N+](=O)[O-]`, the growth inhibition in test [1] (setting [7]) is -11%; in test [1] (setting [8]), 99% (active); in test [1] (at 50.0 µM), 99.7% (active); in test [2] (setting [7]), 1%; in test [2] (setting [8]) it was 99% (active); in test [2] (at 50.0 µM), 99.8% (active). For the same molecule, the growth inhibition in test [3] (setting [7]) is 11%; in test [3] (setting [8]), 99% (active); in test [3] (at 50.0 µM) it was 99.8% (active); in test [4] (setting [7]), 16%; in test [4] (setting [8]) it was 99% (active); in test [4] (at 50.0 µM) it was 98.9% (active). Moreover, the growth inhibition was 9% in test [5] (setting [7]); 99% (active) in test [5] (setting [8]); 99% (active) in test [5] (at 50.0 µM); 16% in test [6] (setting [7]); 99% (active) in test [6] (setting [8]); 99.7% (active) in test [6] (at 50.0 µM).
